# Inconclusive results are not listed. Where a call stands in place of a potency, no number is given. A number with no mark means an inactive call. The source made the active and inactive calls. Unless noted, calls follow the shape of the dose curve; as a rule, active = well fitted curve in the direction sought with a large enough effect in the repeat runs; inconclusive = weak or mixed curves; inactive = no such curve, though single readings can be large; an effect the other way counts as inactive or inconclusive.
# Legend:
# [1] = qHTS assay to identify small molecule agonists of the vitamin D receptor (VDR) signaling pathway - cell viability counter screen (AID 743224); also: series mostly up to about 63 µM; nearly all actives have a fitted effect of over 50% in size
# Outline: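 Luminescence from CellTiter-Glo, read after 30 min at room temperature, reports viability of VDR-bla cells treated with compounds for 16 h at 37C in the wells used for the beta-lactamase FRET read.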
# [2] = qHTS assay to identify small molecule antagonists of the vitamin D receptor (VDR) signaling pathway - cell viability counter screen (AID 743225); also: nearly all actives have a fitted effect of over 50% in size
# Outline: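 Read-out: CellTiter-Glo luminescence measured 30 min after reagent addition at room temperature. Cells were VDR-bla HEK 293T exposed 16 h at 37C, 5% CO2, to compound with 3 nM final calcitriol agonist.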
# [3] = qHTS assay to identify small molecule agonists of the NFkB signaling pathway (AID 1159509; active = well fitted curve in the direction sought with a large enough effect in the signal ratio in the repeat runs, not every such curve was filed as active; the % refers to the signal ratio; also: series mostly up to about 61 µM)
# Outline: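 NFkB-bla ME-180 cells with a beta-lactamase reporter under an NF-kB response element were plated overnight, treated with compounds in DMSO for 5 hr at 37 C, then loaded with FRET substrate for 1.5 hr at room temperature.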
# [4] = qHTS assay to identify small molecule agonists of the NFkB signaling pathway - cell viability counter screen (AID 1159515; calls by dose curve; also: series mostly up to about 61 µM; nearly all actives have a fitted effect of over 55% in size)
# Outline: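 Luminescence from CellTiter-Glo (30 min, room temperature) gives viability, measured in the same wells as the beta-lactamase reporter read. Cells were NFkB-bla ME-180, 2,000 per well, treated 5 hr with compounds.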
# [5] = qHTS assay to identify small molecule agonists of the endoplasmic reticulum stress response signaling pathway (AID 1159516; active = well fitted activation curve with a large enough effect in the signal ratio in the repeat runs, not every such curve was filed as active; the % refers to the signal ratio)
# Outline: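 Read-out is beta-lactamase cleavage of a FRET substrate (405 nm excitation; 460 and 530 nm emissions) in ESRE-bla HeLa cells after a 5 hr compound exposure at 37 C. Substrate incubation ran 2 hr at room temperature.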
# [6] = qHTS assay to identify small molecule agonists of the endoplasmic reticulum stress response signaling pathway - cell viability counter screen (AID 1159517; calls by dose curve;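 also: HeLa cells carrying an ER stress response element beta-lactamase reporter; series mostly up to about 61 µM; nearly all actives have a fitted effect of over 50% in size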)
# Outline: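 Cells, HeLa ESRE-bla; density, 1,500/well; dosing, 5 hr at 37 C, 5% CO2; readout, CellTiter-Glo luminescence after 30 min RT.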
# [7] = qHTS assay to identify small molecule antagonists of the retinoid-related orphan receptor gamma (ROR-gamma) signaling pathway - cell viability counter screen (AID 1159520); also: nearly all actives have a fitted effect of over 50% in size
# Outline: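 Cytotoxicity was read from cellular ATP (CellTiter-Glo luminescence) after 16 hr at 37 C with 1 uM doxycycline induction. The inducer was added 2 hr after compound transfer to Tet-on ROR gamma CHO cells.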
# [8] = qHTS assay to identify small molecule agonists of the AP-1 signaling pathway - cell viability counter screen (AID 1159525; calls by dose curve; also: nearly all actives have a fitted effect of over 55% in size)
# Outline: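 Luminescent ATP readout (Cell Titer Glo, 30 min RT), normalised to DMSO and tetra n-octyl ammonium bromide controls. Cells were ME-180 AP-1-bla in 0.5% dialyzed FBS Opti-MEM, with a 5 h, 37 °C compound exposure.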
# [9] = qHTS assay to identify small molecule agonists of the AP-1 signaling pathway (AID 1159526; calls by dose curve)
# [10] = molecular target: Retinoic acid receptor RXR-alpha (Homo sapiens) (UniProt P19793); assay: qHTS assay to identify small molecule agonists of the RXR signaling pathway (AID 1159527; calls by dose curve; also: nearly all actives have a fitted effect of over 35% in size; also: potency is read from the fitted curve at half-maximal effect)
# Outline: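 Read-out: beta-lactamase FRET ratio (405 nm excitation, 460 and 530 nm emission) after 2 hr substrate loading at room temperature. Cells were RXR-alpha-UAS-bla HEK 293T treated with compounds for 16 hr in 2% charcoal-stripped FBS medium.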
# [11] = qHTS assay to identify small molecule agonists of the RXR signaling pathway - cell viability counter screen (AID 1159529)
# Outline: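 HEK 293T RXRa-bla cells, 2% CS-FBS; 5 h settle; cpd 16 h 37 C, 5% CO2; CellTiter-Glo 30 min RT, luminescence. Tetraoctyl ammonium bromide as positive control.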
# [12] = qHTS assay to identify small molecule antagonists of the retinoid acid receptor (RAR) signaling pathway - cell viability counter screen (AID 1159551); also: nearly all actives have a fitted effect of over 35% in size
# Outline: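 Luminescent ATP quantitation (CellTiter-Glo) gave cell viability in C3RL4 cells exposed to test chemicals for 6 h at 37 C alongside 1 uM final retinol.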
# [13] = qHTS assay to identify small molecule antagonists of the retinoic acid receptor (RAR) signaling pathway (AID 1159552; also: nearly all actives have a fitted effect of over 50% in size)
# Outline: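 Cells of the C3RL4 line were seeded, incubated overnight, then dosed with compounds in DMSO followed immediately by retinol (1 uM final). Six hours later luciferase detection reagent went in; signal was measured after 30 min at RT.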
# [14] = qHTS assay to identify small molecule agonists of the retinoic acid receptor (RAR) signaling pathway (AID 1159553); also: potency is read from the fitted curve at half-maximal effect
# Outline: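 Luminescence from a RARE-driven luciferase reporter in C3RL4 cells served as the read-out, measured after 30 min with detection reagent at room temperature. Compounds in DMSO were applied for 6 hr at 37 C following overnight seeding.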
# [15] = molecular target: Nuclear receptor ROR-gamma (Homo sapiens) (UniProt P51449); assay: qHTS assay to identify small molecule antagonists of the retinoid-related orphan receptor gamma (ROR-gamma) signaling pathway (AID 1159521)
# Outline: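 CHO Tet-on RORγ, RORE-luc reporter. Cpd 2 h pre-incubation, then dox hyclate 1 uM final, 16 h, 37 C/5% CO2. ONE-Glo luminescence; decrease = antagonist.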
# [16] = qHTS assay to identify small molecule antagonists of the estrogen related receptor (ERR) signaling pathway - cell viability counter screen (AID 1224818);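 also: series mostly up to about 46 µM; viability measured after 17.5 h of compound exposure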
# Outline: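 Multiplexed counter screen to separate cytotoxic compounds from true ERR modulators. ERR cells received DMSO-dissolved compounds after a 6 h pre-incubation, were exposed 17.5 h at 37 C, then assayed with CellTiter-Fluor fluorescence.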
# [17] = tested on: estrogen-related receptor alpha (ERRalpha) with PGC-1alpha coactivator, human; assay: qHTS assay to identify small molecule antagonists of the estrogen related receptor signaling pathway with the pleiotropic PPARgamma coactivator (PGC) (AID 1224821; calls by dose curve)
# Outline: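 Cells engineered for PGC/ERR signalling (line from NTP) were plated 6 h at 37 C/5% CO2, then exposed to DMSO-dissolved compound for 18 h at 37 C. Luciferase activity was read by One-Glo luminescence after 30 min at room temperature.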
# [18] = qHTS assay to identify small molecule antagonists of the estrogen related receptor signaling pathway with the pleiotropic PPARgamma coactivator (PGC) cell viability counter screen (AID 1224822; also: series mostly up to about 46 µM)
# Outline: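 Cells: PGC/ERR, 2,000/well, 1536-well format. Pre-incubation 6 h, 37 C/5% CO2. Compound exposure 17.5 h, 37 C. Detection: CellTiter-Fluor, 30 min, fluorescence.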
# [19] = qHTS assay to identify small molecule agonists of the estrogen related receptor signaling pathway with the pleiotropic PPARgamma coactivator (PGC) (AID 1224823)
# Outline: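 PGC/ERR reporter cells were seeded, rested 6 h at 37 C/5% CO2, then exposed to compounds in DMSO by pin transfer for 18 h at 37 C. Luciferase activity was read as luminescence after One-Glo reagent and 30 min at room temperature.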
# [20] = qHTS assay to identify small molecule antagonists of the estrogen related receptor (ERR) signaling pathway from Tox21 library - cell viability counter screen (AID 1224834); also: nearly all actives have a fitted effect of over 30% in size
# Outline: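 Fluorescence from CellTiter-Fluor gives the viability read-out, taken 30 min after reagent addition. Before that, ERR cells seeded 6 h earlier were incubated with compounds for 17.5 h at 37 C.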
# Retinoic acid receptor RXR-alpha (Homo sapiens), sequence (P19793 whole entry, looked up): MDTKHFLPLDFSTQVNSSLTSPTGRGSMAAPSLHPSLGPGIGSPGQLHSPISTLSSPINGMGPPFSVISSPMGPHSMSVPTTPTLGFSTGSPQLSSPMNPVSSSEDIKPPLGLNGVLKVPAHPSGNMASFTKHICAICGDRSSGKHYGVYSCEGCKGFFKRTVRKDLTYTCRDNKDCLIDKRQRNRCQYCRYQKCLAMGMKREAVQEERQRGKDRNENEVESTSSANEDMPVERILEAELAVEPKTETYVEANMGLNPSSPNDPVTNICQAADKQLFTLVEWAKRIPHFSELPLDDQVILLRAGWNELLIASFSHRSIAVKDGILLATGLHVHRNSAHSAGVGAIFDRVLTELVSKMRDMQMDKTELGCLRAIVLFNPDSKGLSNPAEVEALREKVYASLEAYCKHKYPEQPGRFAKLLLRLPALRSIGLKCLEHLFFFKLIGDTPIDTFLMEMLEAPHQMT
SMILES,Potency [1],Potency [2],outcome [3],outcome [4],outcome [5],outcome [6],Potency [7],outcome [8],Potency [9],Potency [10],Potency [11],outcome [12],Potency [13],Potency [14],Potency [15],outcome [16],outcome [17],outcome [18],outcome [19],Potency [20]
O=c1[nH]c(=O)n([C@H]2C[C@H](O)[C@@H](CO)O2)cc1C(F)(F)F,inactive,inactive,inactive,inactive,inactive,inactive,inactive,inactive,inactive,inactive,inactive,inactive,inactive,inactive,–,–,–,–,–,–
CNCCC(Oc1ccccc1OC)c1ccccc1 (configuration not stated),–,inactive,inactive,inactive,inactive,inactive,inactive,–,–,–,inactive,inactive,–,–,inactive,inactive,inactive,inactive,inactive,inactive
CCCCN1C[C@H](O)[C@@H](O)[C@H](O)[C@H]1CO,–,–,inactive,inactive,inactive,inactive,inactive,inactive,inactive,inactive,inactive,inactive,inactive,inactive,–,–,–,–,–,–
NC(=O)NS(=O)(=O)c1ccc(Cl)cc1,inactive,inactive,inactive,inactive,inactive,inactive,inactive,inactive,inactive,inactive,inactive,inactive,inactive,inactive,–,–,–,–,–,–
COc1cc(C)ccc1C(C)C,–,inactive,inactive,inactive,inactive,inactive,inactive,inactive,inactive,inactive,inactive,inactive,inactive,inactive,–,–,–,–,–,inactive
CCCOCCC,inactive,–,inactive,inactive,inactive,inactive,inactive,inactive,inactive,inactive,inactive,inactive,inactive,inactive,–,–,–,–,–,–
COc1ccc(S(=O)(=O)Nc2nnc(CC(C)C)s2)cc1,inactive,inactive,inactive,inactive,inactive,inactive,inactive,–,inactive,–,–,inactive,inactive,inactive,inactive,–,–,–,–,inactive
Clc1cccc(-c2cc(Cl)cc(Cl)c2)c1,inactive,inactive,inactive,inactive,inactive,inactive,inactive,–,–,–,–,inactive,inactive,inactive,inactive,–,–,–,–,inactive
O=C1Nc2ccc([N+](=O)[O-])cc2C1=O,inactive,–,inactive,inactive,inactive,inactive,inactive,–,–,inactive,–,inactive,inactive,inactive,inactive,–,–,–,–,–
CCOC(=O)CS,inactive,–,inactive,inactive,inactive,inactive,inactive,–,–,–,inactive,inactive,–,inactive,inactive,–,–,–,–,inactive
Cc1ccc([N+](=O)[O-])c(N)c1,inactive,inactive,inactive,inactive,inactive,inactive,inactive,–,–,–,inactive,inactive,–,–,inactive,–,–,–,–,–
COC(=O)c1ccc(OC)cc1,inactive,inactive,inactive,inactive,inactive,inactive,inactive,inactive,inactive,inactive,inactive,inactive,inactive,inactive,–,–,–,–,–,inactive
C1CCOC1,inactive,–,inactive,inactive,inactive,inactive,inactive,inactive,inactive,inactive,inactive,inactive,inactive,inactive,–,–,–,–,–,inactive
CCCCNc1cc(C(=O)O)cc(S(N)(=O)=O)c1Oc1ccccc1,inactive,inactive,inactive,inactive,inactive,inactive,inactive,inactive,inactive,inactive,inactive,inactive,–,inactive,–,inactive,–,inactive,–,inactive
O=CCCc1ccccc1,inactive,inactive,inactive,inactive,inactive,inactive,inactive,inactive,inactive,19.5 µM (active),inactive,inactive,–,inactive,–,–,–,–,–,inactive
CC(=O)OC(C)OC(C)=O,inactive,inactive,inactive,inactive,inactive,inactive,inactive,inactive,inactive,2.01 µM (active),inactive,inactive,inactive,inactive,–,–,–,–,–,inactive
CCCCc1ccc2nc(NC(=O)OC)[nH]c2c1,–,inactive,inactive,inactive,inactive,inactive,inactive,–,–,–,inactive,inactive,inactive,8.41 µM (active),inactive,–,–,–,–,–
CCOC(=O)[C@H](CCc1ccccc1)N[C@@H](C)C(=O)N1Cc2cc(OC)c(OC)cc2C[C@H]1C(=O)O,inactive,inactive,inactive,inactive,inactive,inactive,inactive,inactive,inactive,inactive,inactive,inactive,inactive,inactive,–,–,–,–,–,–

# Reference: PubChem BioAssay (Tox21)
